# Source: PubChem
# CHX counter – counter-screen hit for Shiga toxin inhibitors, cycloheximide. cell reporter, cycloheximide protein synthesis inhibition counterscreen. max response, %. hit rate 12% among 300,000. AID 2314; in the data active means max response mostly above about 13%, no sharp cut-off; inactive means mostly below about 14%; further: read at 38.3 µM for the half of the compounds with a filed dose; 0% is about no effect
# LASV entry inh – inhibitors of Lassa virus binding or cell entry; hit rate 1.2% among 300,000; Potency, µM (top dose mostly 37.9 µM), for the others: at the top dose activity change, negative = inhibition, most hits filed as inhibitors; AID 540256; Lassa virus pseudotype entry inhibition, cell reporter; calls by dose curve; tested in HEK293 cells; further: potency means the concentration at half of the fitted maximal effect; on the % scale 0 is the no-effect control and ±100 the full control effect; nearly all actives have a fitted effect of over 50% in size
# Marburg entry inh – inhibitors of Marburg virus binding or cell entry | hit rate 1.8% among 300,000 | Marburg virus pseudotyped entry inhibition, cell reporter | AID 540276 | Potency, µM (top dose mostly 37.8 µM), inactives show at the top dose activity change, negative = inhibition, actives largely listed as inhibitors; calls by dose curve; tested in HEK293 cells; further: potency means the concentration at half of the fitted maximal effect; on the % scale 0 is the no-effect control and ±100 the full control effect
# FMDV antiviral – foot and mouth disease virus antiviral activity; Potency, µM (top dose mostly 57.9 µM), for the others: at the top dose activity change, negative = inhibition, most hits filed as inhibitors; AID 1159524; FMDV antiviral cell-based qHTS; hit rate 1.2% among 410,000; calls by dose curve; tested in HEK293T cells; further: read-out not given here; potency means the concentration at half of the fitted maximal effect; on the % scale 0 is the no-effect control and ±100 the full control effect; nearly all actives have a fitted effect of over 45% in size
# HCV inhibitor – HCV inhibition; Huh7.5.1 HCVcc-Cre infection, luciferase reporter, 44 h; hit rate 3.4% among 340,000; Potency, µM (top dose mostly 41.8 µM), inactives show top-dose activity change, negative = inhibition, hits mostly inhibitors; AID 651820; active means well fitted inhibition curve with a large enough effect; inconclusive means small, poorly fitted or top-dose-only effect, or another doubt; inactive means no such curve, though single readings can be large or run the other way; further: potency means the concentration at half of the fitted maximal effect; on the % scale 0 is the no-effect control and ±100 the full control effect
#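 A cell-based infection assay in which seeded cells (1,000 per well) receive test compound after 4 h, are inoculated with HCVcc-Cre at approximately 0.5 moi, and are incubated 44 h before luminescence detection.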
# Shiga inhibitor – Shiga toxin inhibition; Vero cells, Shiga toxin protein synthesis inhibition reporter; inhibition, % at 38.7 µM; hit rate 9.2% among 290,000; AID 2315; in the data active means inhibition mostly above about 28%, no sharp cut-off; inactive means mostly below about 43%; further: 0% is about no effect
# * marks the source's active call; other numbers are inactive results; u = inconclusive; x = no result given; [ ] = another dose, or the depositor's remark. Shown are actives, neighbours in structure and some others; about 13% of the full set was active somewhere.
SMILES,CHX counter,LASV entry inh,Marburg entry inh,FMDV antiviral,HCV inhibitor,Shiga inhibitor
COc1cccc(CN(C)C(=O)CCc2nnc(-c3ccsc3)o2)c1,7,u,u,14%,7%,33
N#CCSc1ccsc1C(=O)Nc1ccc(F)cc1,22*,8%,1%,15%,u,32
Nc1ccc(C(=O)N/N=C/c2cn(Cc3ccccc3)c3ccccc23)cc1,17*,-11%,u,-18%,-2%,16
Cc1sc2ccccc2c1CC1=NCCN1,x,13%,u,u,3.2µM*,x
O=C(Cn1nc2ccccc2n1)N1CCOc2ccc(CN3CCc4sccc4C3)cc2C1,x,x,x,-3%,x,x
COc1ccc2c(Cl)c(C(=O)NCCCn3ccnc3)sc2c1,20*,1%,u,14%,u,39
Cc1ccccc1-c1nc(Cc2ccc(Cl)cc2)no1,25*,25%,22%,25%,3%,42
COC(=O)c1c(C)oc2ccc(N(C(=O)c3ccncc3)S(=O)(=O)c3ccc(C)cc3)cc12,-2,-18%,3.2µM*,-18%,u,25
COc1ccc(CN2CCNC(=O)C2CC(=O)O)cc1OC (stereo not given),-4,x,x,-14%,7%,-18
CCOC(=O)C1=NNC2C(=O)N(CC)C(=O)C12 (stereo not given),-4,-2%,14%,-10%,-6%,-11
COc1ccc(C(=O)Nc2cc(C)on2)cc1[N+](=O)[O-],6,u,-5%[46.1 µM],1%,-9%,-7
CCOc1ccccc1C(=O)NCC(=O)Nc1ccc2c(c1)OCO2,x,-1%,18%,13%,15%,x
CC(=O)c1c(C)[nH]c(C(=O)OCc2ccc([N+](=O)[O-])cc2)c1C,15*,2%[46.1 µM],-4%[46.1 µM],8%,5.6µM*,56*
O=C(O)c1cccc(Nc2ccnc(Nc3cccc(C(=O)O)c3)n2)c1,29*,u,u,u,15%,79*
Cc1ccc(C)c(OCC(=O)Nc2nc3ccc([N+](=O)[O-])cc3s2)c1C,1,-1%,0%,0%,11µM*,-16
O=C1CC(c2ccccc2)NN1 (stereo not given),x,x,x,-10%,2%,x
CCOc1ccccc1OCC(=O)Nc1cc(S(=O)(=O)N2CCCCC2)ccc1N1CCN(CC)CC1,x,-1%,u,-22%,u,x
COc1ccccc1C(=O)OCC(=O)Nc1ccccc1OC(F)F,14,x,x,-1%,-6%,-5
O=P(Cc1ccccc1)(c1ccccc1)c1ccccc1,1,0%,3%,-5%,15%,-6
Cc1ccc(S(=O)(=O)N/N=C/c2ccc(O)c(O)c2)cc1[N+](=O)[O-],45*,-14%[46.1 µM],-30%[46.1 µM],47%,16%,128*
N#Cc1nc(-c2ccc(OCc3ccccc3)cc2)oc1NCCN1CCOCC1,-3,x,-6%,x,x,-2
CCc1ccc(C(=O)NC(CCSC)C(=O)OC)cc1 (stereo not given),17*,21%,-1%,36%,-12%,15
COCCNc1nc(-c2cccc(NS(C)(=O)=O)c2)nc2ccccc12,x,x,x,-5%,x,x
Cc1ccc(-c2nc3ccccc3s2)cc1S(=O)(=O)N1CCCC1,30*,9%,u,-22%,u,43
C/C(=N\NC(=O)CN1CCCCC1)c1ccccc1O,23*,-15%[46.1 µM],u,3%,u,39*
SMILES,CHX counter,LASV entry inh,Marburg entry inh,FMDV antiviral,HCV inhibitor,Shiga inhibitor
CCC(CC)C(=O)Nc1cccc(C(=O)Nc2ccc3c(c2)OCO3)c1,43*,0%,19%,41%,7.9µM*,80*
O=C1CSc2ccccc2N1Cc1ccc(F)cc1,31*,-26%,4%,3%,-3%,23
Nc1ccc2nc(C(F)(F)F)[nH]c2c1,0,-1%,10%,-13%,26%,-6
Nc1ccc2oc(-c3ccccc3Br)nc2c1,x,14%[46.1 µM],u,-19%,x,x
CNCc1c(OCc2ccccc2F)ccc2ccccc12,-2,u,u,-20%,8.9µM*,20
O=C(OC1Cc2c(O)cc(O)cc2OC1c1cc(O)c(O)c(O)c1-c1c(C2Oc3cc(O)cc(O)c3CC2O)cc(O)c(O)c1O)c1cc(O)c(O)c(O)c1 (stereo not given),x,x,x,-9%,x,x
CCOc1ccc(Br)cc1C(=O)N/N=C/c1cccnc1,4,x,x,13%,u,-4
C=CCNCc1cc(=O)n2c(-c3ccccc3)csc2n1,-5,4%[46.1 µM],-14%[46.1 µM],-8%,9%,10
COc1cccc(/C=N/NC(=O)c2cc(-c3ccccn3)nc3ccccc23)c1O,x,u,u,3%,4µM*,x
COc1ccc(OC)c(Nc2nc(-c3sc(NC(=O)c4ccccc4)nc3C)cs2)c1,-2,x,0%,x,x,35
CCOc1ccc(C(=O)NCCc2ccccc2)cc1,24*,8.2µM*,u,x,-7%,32
O=[N+]([O-])c1ccc(Cc2nnc(-c3ccc(F)cc3)o2)cc1,33*,x,x,55%,-18%,75*
CCOC(=O)CCSc1nc(C)c2cc(C)c(C)cc2n1,30*,-13%,10%,24%,u,44*
O=C(NC(=S)Nc1ccccc1O)c1ccc(-c2ccc(Cl)cc2)o1,-2,3%,11%,-18%,8%,-4
CCCCOc1cccc(C(=O)NC(=S)Nc2cccc(C(F)(F)F)c2)c1,-1,u,u,-21%,5%,-5
c1cc(CNc2ccc3c(c2)OCO3)ccn1,14,-4%,0%,23%,12%,-4
O=C(Cc1ccc(Cl)cc1)Nc1ccc(S(=O)(=O)N2CCOCC2)cc1,-5,-2%,8%[46.1 µM],11%,-6%,-2
COc1cc(/C=N/NC(=O)c2cccc([N+](=O)[O-])c2)ccc1OC(=O)c1ccco1,7,3%,2%[46.1 µM],11%,5%,40*
CCCCNc1cccc2c1S(=O)(=O)N[C@@H](Cc1ccccc1)CO2,x,-5%[46.1 µM],x,x,x,x
Cc1cc(NC(=O)CSc2nc3c(cc2C#N)CCC3)no1,29*,u,u,41%,5%,97*
O=C(Cn1cc(/C=C\[N+](=O)[O-])c2ccccc21)Nc1ccccc1,-8,u,u,13µM*,u,-12
Cc1cc(Nc2ccc(Cl)cc2)nc(N)n1,68*,-13%,2%,47%,-5%,63*
CCCOc1cccc(C(=O)Nc2cccnc2)c1,2,19%,-11%,x,-22%,5
Cc1nc(NC(=O)c2ccco2)sc1-c1csc(Nc2ccc(Cl)cc2)n1,1,x,x,0%,2.5µM*,-4
Cc1occc1-c1nnc(SCc2nnc(-c3ccc(Cl)cc3)o2)n1C,31*,9%,3%,16%,-8%,65*
